Hit rate of the full screen: of about 69,000 compounds, about 8,600 (12%) showed an effect of 50% or more. The sample as a whole holds a higher share of strong results than the screen did.
tested on: Plasmodium berghei; test: Screen against P. berghei liver stage (PbLuc), transformed with Luciferase, at 10uM; format: functional, HepG2; settings: tested at 10 uM

Point of comparison: `CC(=O)NCc1ccc(C(=O)N2CCCC2c2cnn(C)c2)cc1` (stereo not drawn), INHIBITION -12.1%. Against it:
- Cc1noc(C(C)N2CCN(CCC(=O)N3CCCCC3)CC2)n1 (stereo not drawn) — higher, 17.4%
- Cc1cc(C2CCNCC2)nc(-c2ccsc2)n1 — higher, 20.2%
- CCC(=O)Nc1ccc(C(C)NC(=O)COCCOC)cc1 (stereo not drawn) — lower, -28.4%
- CC(=O)N1CCC2(CC1)CN(C(=O)c1cccnc1)c1ccc(F)cc12 — higher, 34.9%
- COc1c(C2CCCN2CC(=O)Nc2ccncc2)c(C)nn1C (stereo not drawn) — higher, 21.6%
- Cc1nc(NCCN2CCCC2=O)cc(C2CN(C(C)C)CCO2)n1 (stereo not drawn) — higher, 25%
- CCc1n[nH]c(C2CN(C(=O)c3ccc4c(c3)COC4)CCO2)n1 (stereo not drawn) — lower, -59.4%
- CC(=O)N1CCC(N2CC(Cc3nccc4ccn(C)c34)C2)CC1 — higher, 28%
- COc1ccc(NC(=O)N2CCN(CCSc3ccccc3)CC2)cc1 — lower, -28.15%
- CC(C)c1cc(C(=O)N2CCN(c3ccc(F)c(Cl)c3)CC2)n(C)n1 — higher, 50.8%
- CC(=O)c1ccc(N2CCN(C(=O)c3cc(C(C)C)nn3C)CC2)cc1 — higher, 36.3%
- CC(C)c1cc(C(=O)N2CCN(c3ccncc3)CC2)n(C)n1 — lower, -106%
- COc1cccc(C2CC(=O)Nc3c2cnn3C(C)(C)C)c1 (stereo not drawn) — lower, -38.6%
- Cc1ccc(Sc2ccc(CN3CCC4(CCCNC4=O)C3)o2)cc1 (stereo not drawn) — higher, 90.8%
- O=C1NCCCC12CCN(S(=O)(=O)N1CCOCC1)C2 (stereo not drawn) — higher, -3.24%
- CCOc1cc(Cl)c(CN2CCC3(CCCNC3=O)C2)cc1OC (stereo not drawn) — higher, 9.41%
- O=C1NCCCC12CCN(Cc1ccc(SC3CCCCC3)o1)C2 (stereo not drawn) — higher, 72.3%
- O=C1NCCN(CC2CC2)C12CCN(Cc1ccco1)CC2 — higher, 45.5%
- CCN(CC)Cc1cc(C(=O)N2CCC3(CC2)NCCNC3=O)c(C)o1 — higher, 12.4%
- CN1CCNC(=O)C12CCN(Cc1ccco1)CC2 — higher, 36.9%
- Cc1cc(CN2CCC3(CC2)C(=O)NCCN3CC2CC2)oc1C — higher, 42.7%
- O=C1NCCCC12CCN(Cc1ccc(-c3ccccc3)s1)C2 (stereo not drawn) — higher, 21.2%
- Cc1ccc(Sc2ccc(CN3CCC4(CC3)NCCNC4=O)o2)cc1 — higher, 66.1%
- CCOc1cc2c(cc1CN1CCC3(CCCNC3=O)C1)CCC2 (stereo not drawn) — higher, 41.2%
- Cc1ccc(CN2CCC3(CC2)C(=O)NCCN3CC2CC2)o1 — higher, 89.3%
- CC(NC(=O)CCc1ccsc1)c1ccc2c(c1)NC(=O)CO2 (stereo not drawn) — higher, 1.223%
- CN(C)S(=O)(=O)N1CCN(C(=O)c2cc(-c3ccc(Br)s3)n[nH]2)CC1 — higher, 11.2%
- Cc1nc(N)c2ccc(C3CCCCN3)nc2n1 (stereo not drawn) — higher, 29.35%
- Cc1cc(CN(C)C(=O)c2ccc(Cl)c(N3CCCC3=O)c2)no1 — higher, -11.4%
- COCCC(=O)N1C[C@@H](c2cccc(OC)c2)[C@@]2(CCCCC(=O)N2)C1 — higher, 3.48%
- CC(C(=O)N1CCCN(Cc2cnn(C(C)C)c2)CC1)n1ccnc1 (stereo not drawn) — higher, 48.1%
- Cc1ccc(C(=O)N2CC[C@@H]3CN(C4CCOCC4)CCO[C@@H]3C2)o1 — higher, 22.2%
- CCc1nc(C2CCCN2C(=O)c2csc(NC(C)=O)n2)no1 (stereo not drawn) — lower, -17%
- COc1cc(N2CCCC(c3ncc[nH]3)C2)ncn1 (stereo not drawn) — higher, 28.4%
- COc1ccc(C(=O)N2C[C@@H](CN3CCCC3)[C@@H](CO)C2)c(C)c1 — higher, 34.9%
- Cc1ccccc1CSc1nc(N)cc(N2CCCC(C(N)=O)C2)n1 (stereo not drawn) — higher, 41.3%
- CCc1nc(C)cc(N2CCCC(C(=O)c3ccc(OC)cc3C)C2)n1 (stereo not drawn) — higher, 83.9%
- COc1ccc(C(=O)C2CCCN(c3cc(N)ncn3)C2)c(C)c1 (stereo not drawn) — higher, 60.1%
- CCOC(=O)C1CCCN(c2nccc(-n3nc(C)cc3C)n2)C1 (stereo not drawn) — higher, 1.74%
- COc1ccc(C(=O)C2CCCN(c3cnccn3)C2)c(C)c1 (stereo not drawn) — higher, 25.5%
- COc1ccc(C(=O)C2CCCN(c3nccc(N)n3)C2)c(C)c1 (stereo not drawn) — higher, 51.2%
- COc1ccc(C(=O)C2CCCN(c3cc(OC)ncn3)C2)c(C)c1 (stereo not drawn) — higher, 91.8%
- CCc1nc2n(n1)CCCC2NC(=O)Nc1cc(OC)ccc1C (stereo not drawn) — higher, 13.5%
- COc1cccc(C(=O)C2CCCN(c3nccc(N)n3)C2)c1 (stereo not drawn) — higher, 43%
- O=C1C(n2nnc(-c3ccsc3)n2)CCN1CC(F)(F)F (stereo not drawn) — lower, -35.9%
- CC(C)n1ccnc1Cn1ccc2ncccc2c1=O — higher, -9.91%
- CN(C)CCN1CCN(C(=O)c2ccn(C)c(=O)c2)CC1 — higher, -7.31%
- COc1cc(NC(=O)N2CCCC2c2ccco2)cc(OC)c1 (stereo not drawn) — higher, 45.5%
- CN(C)C(CNC(=O)c1ccc(-n2cnnn2)cc1)c1ccccc1Cl (stereo not drawn) — lower, -20.5%
- Cc1nc(NC(=O)c2cccnc2N2CCOCC2)sc1C — higher, 62.9%
- Cc1csc(NC(=O)c2cccnc2N2CCOCC2)n1 — higher, -3.39%
- O=C(Nc1nc2c(s1)CCC2)c1cccnc1N1CCOCC1 — higher, 34%
- COc1cc(-c2n[nH]c(CC#N)n2)cc(OC)c1OC — higher, 12.7%
- CCn1nc(C)c(NC(=O)c2nnn(Cc3ccccc3)c2OC)c1C — higher, 27.5%
- CCCn1nccc1NC(=O)CN1CCc2cnc(CC)nc2C1 — higher, 23.6%
- CCCn1nccc1NC(=O)CN1CCc2cnc(C(C)C)nc2C1 — higher, 55%
- CCCn1nccc1NC(=O)CN1CCc2c(nc(C(C)C)n2C)C1 — higher, 12.7%
- CCc1ncc2c(n1)CN(CC(=O)Nc1ccc(Cl)cn1)CC2 — higher, 67.2%
- Cc1ncc2c(n1)CN(CC(=O)Nc1ccc(Cl)cn1)CC2 — higher, 46.2%
- CC(C)c1ncc2c(n1)CN(CC(=O)Nc1ccc(Cl)cn1)CC2 — higher, 0.914%
- Cc1csc(C(=O)N2CCC3(CC(N(C)c4ccncn4)C3)C2)c1 (stereo not drawn) — higher, -10.8%
- COc1c(C2CCCN2C(=O)c2cnc[nH]2)c(C)nn1C (stereo not drawn) — higher, 29.2%
- CN1CC2(CCCN(Cc3nnc(-c4cccc(F)c4)o3)C2)OC1=O (stereo not drawn) — higher, 19.4%
- CCn1cnnc1C1CCN(C(=O)c2cc(C)n(CC)c2C)CC1 — higher, -10.6%
- Cc1ccc(N2CC[C@H](OCC3CC3)[C@@H]2Cc2ccncc2)nn1 — higher, 27.5%
- Cc1nc(CNC(=O)N2CCN(c3ccc(Cl)cn3)CC2)sc1C — higher, 54.3%
- O=C(CCc1nccs1)N1CCN(c2ccc(Cl)cn2)CC1 — higher, 35.3%
- Cc1nc(CNC(=O)N2CCN(c3ccc(Cl)cn3)CC2)no1 — higher, 49.1%
- Cc1cc(CNC(=O)N2CCN(c3nc(C)c(C)s3)CC2)no1 — higher, 42.6%
- Cc1cc(CNC(=O)N2CCN(C(C)c3cccnc3)CC2)c(C)o1 (stereo not drawn) — higher, 35.2%
- Cc1nc(C)c(CNC(=O)N2CCN(c3ccc(Cl)cn3)CC2)s1 — higher, 95.4%
- COCCOC1CCN(C(=O)NCc2coc3ccccc23)CC1 — higher, 46.1%
- Cc1cc(CNC(=O)N2CCN(c3ccc(Cl)cn3)CC2)c(C)o1 — higher, 54.3%
- COCCOC1CCN(C(=O)NCc2cc(C)oc2C)CC1 — higher, 53.7%
- O=C(c1ccc2c(c1)CCC2)N1CCN(c2ccc(Cl)cn2)CC1 — higher, 11.1%
- Cc1nc(N2CCN(C(=O)NCc3cscn3)CC2)sc1C — higher, 43.9%
- Cc1cc(CNC(=O)CCN2CCN(c3ccccn3)CC2)c(C)o1 — higher, 15.8%
- Cc1ccc(S(=O)(=O)NC(=O)COc2cccc(C(N)=O)c2)s1 — higher, 11.2%
- c1ccc(CO[C@H]2CC[C@H]3[C@H]2OCCN3CCN2CCCCC2)nc1 — higher, 40.3%
- CC(=O)N1CC[C@@]2(C(=O)Nc3ccccc3)CCN(S(C)(=O)=O)CC[C@@H]12 — higher, 41.2%
- CC(C)c1nn(C)c(Cl)c1CNCc1ccc2c(c1)OCCO2 — higher, 1.5%
- CN(C)CCCN(Cc1ccco1)Cc1ccnn1C1CCCCO1 (stereo not drawn) — higher, -0.232%
- Cc1ccoc1C(=O)N1C[C@@H]2[C@@H](C1)OCC(=O)N2Cc1cccnc1 — higher, 0%
- OC1(CN2CCOC(CNc3cccnn3)C2)CCCCC1 (stereo not drawn) — higher, 25.4%
- Cn1c(N2CCOCC2)nc2cc(C(=O)NCc3cccnc3)ccc21 — higher, 48.2%
- CC(=O)N1CCC(c2cncc(N3CCCC(O)C3)n2)CC1 (stereo not drawn) — higher, -6.73%
- O=c1cc(C2CCNCC2)nc(CCc2ccccn2)[nH]1 — higher, -0.273%
- O=c1cc(C2CCNCC2)nc(CCCc2ccccc2)[nH]1 — higher, 22.7%
- O=c1cc(C2CCNCC2)nc(Cc2cccc(Cl)c2)[nH]1 — higher, 52.2%
- CN(CCCOc1ccccc1Cl)C(=O)CN1C(=O)CCNC1=O — lower, -44.2%
- COC(=O)CCCNC(=O)N1CCc2c([nH]c3ccc(Cl)cc23)C1 — lower, -50%
- COc1ccc(C(=O)N2C[C@@H](O)[C@H](NCc3ncccc3C)C2)cc1 — higher, 31.45%
- CCc1ncc2c(n1)CN(Cc1nnc(C(C)C)o1)CC2 — higher, 30.3%
- CC(C)N1CCC(c2ccnc3c(C(=O)N4CCCC4)ncn23)CC1 — higher, 60%
- CC(C)N1CCC(c2ccnc3c(C(=O)N4CCOCC4)ncn23)CC1 — higher, 12.7%
- O=C(c1ncn2c(C3CCN(CC4CC4)CC3)ccnc12)N1CCCC1 — higher, 12.7%
- CN(CC(=O)NC1(C)CCS(=O)(=O)C1)Cc1ccc(F)c(F)c1 (stereo not drawn) — higher, 27.6%
- Cc1cc(S(=O)(=O)Nc2onc(C)c2C)sc1C — higher, 87.5%
- Cc1cc(S(=O)(=O)Nc2onc(C)c2C)c(C)s1 — higher, 4.1%
- Cc1noc(NS(=O)(=O)c2ccc(Cl)s2)c1C — higher, 44.7%
- CN(C)c1cc(CNC(=O)c2cccnc2O)ccn1 — higher, 9.64%
- COCc1cn(CC2CCN(Cc3cc(C)[nH]n3)CC2)nn1 — higher, 26.7%
- COC[C@@H]1CC[C@H]2[C@H](CCN2C(=O)c2ccncc2F)O1 — higher, 29%
- CCn1cc(CNc2ccc(Br)c(OC)c2)cn1 — higher, 32%
- COCCOc1ccc(NC(=O)N(C)Cc2ccsc2)cn1 — higher, 31.8%
- CCn1cc(CNc2ccc3nccnc3c2)cn1 — higher, 18.8%
- COC(=O)c1cc(NCc2cscn2)ccc1C — higher, 11.9%
- COCCN(C)c1ccc(NCc2cccnc2)nc1 — higher, 15.1%
- CCn1cc(CNc2ccc(N(C)CCOC)cn2)cn1 — higher, 57.2%
- COc1cccc(-c2cc(NCc3cscn3)n(C)n2)c1 — lower, -40.5%
- COCCN(C)c1ccc(NCc2ccsc2)nc1 — higher, 80.8%
- COCCN(C)c1ccc(NCc2cscn2)nc1 — higher, 75.1%

— ChEMBL document CHEMBL4513216, “Probing the Open Global Health Chemical Diversity Library for Multistage-Active Starting Points for Next-Generation Antimalarials” (ACS Infect Dis, 2020)
